Compounds with a hit are over-represented: about 3.7% of the library has one in this group of screens.
tim10-1 inh – growth inhibitors of tim10-1 mutant yeast; S. cerevisiae tim10-1 ts strain growth, BacTiter-Glo, 24 h; inhibition, % at 20 µM; hit rate 2.2% among 330,000;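 active = inhibition of at least 40%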;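 note: mutant grown at 25 °C; 0% = DMSO wells with yeast and 100% = wells holding no yeast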
NALP3 yeast inh – blocks the NALP3 inflammasome reconstituted in yeast. hit rate 0.39% among 330,000. inhibition, % at 10 µM. Yeast reconstituted NLRP3/ASC/caspase-1, beta-gal luminescence, 24 h;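 active = inhibition of 50% or more; inactive = inhibition below 50%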;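 note: plate controls were induced DMSO wells for no effect and uninduced yeast grown without galactose for full effect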
tim23-1 inh – growth inhibitors of tim23-1 mutant yeast. AID 463212. S. cerevisiae tim23-1 growth, BacTiter-Glo luminescence, 24 h. hit rate 1.3% among 330,000. inhibition, % at 20 µM;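 active = growth inhibition of the mutant yeast at or above 50%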;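 note: temperature-sensitive mutant grown at 25 °C; plate controls were DMSO-treated mutant yeast for no effect and medium wells lacking yeast for full effect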
PfHsp90 set2 – reduces growth (ATP signal) of yeast expressing P. falciparum Hsp90 | S. cerevisiae expressing PfHsp90, BacTiter-Glo ATP, 48 h; yeast lacking PDR1 and PDR3 efflux regulators | inhibition, % at 9.4 µM | hit rate 0.32% among 310,000 | AID 504621;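 active = every replicate shows inhibition above about 80%, whatever the replicate mean, limit read from the data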;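 note: 0% = DMSO neutral controls and 100% = 20 µM radicicol positive controls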
TIM10 inh – inhibits growth of TIM10 yeast strain | hit rate 1.4% among 330,000 | inhibition, % at 10 µM | S. cerevisiae TIM10 strain growth, BacTiter-Glo luminescence, 24 h | AID 463195;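 active = inhibition of 40% or more at the single tested concentration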;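 note: wild-type TIM10 isogenic control strain grown at permissive 25 °C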
tim23-1 conf – tim23-1 yeast growth inhibition, confirmed | shares compounds with tim23-1 inh | S. cerevisiae tim23-1 growth, BacTiter-Glo luminescence, 24 h | inhibition, % at 20 µM | hit rate 83% among 4,400;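 active = inhibition above about 39% in either of two replicate wells at 20 µM, limit read from the data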;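 note: temperature-sensitive tim23-1 mutant grown at 25 °C; 0% = DMSO wells with yeast and 100% = medium wells without yeast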
* hit, by the source's call; / = no result shown.

SMILES | tim10-1 inh | NALP3 yeast inh | tim23-1 inh | PfHsp90 set2 | TIM10 inh | tim23-1 conf
O=C(O)c1cc(/C=C/c2ccc(N3CCOCC3)c([N+](=O)[O-])c2)nc2ccccc12 | 10 | 8 | 22 | 1 | 4 | /
COc1ccc(CC(=O)Nc2nc(C)cs2)cc1S(=O)(=O)N1CCOCC1 | -17 | 11 | -18 | -12 | -6 | /
Cc1cc(C)nc(NC(=O)c2cc(-c3ccc(C)s3)nc3ccccc23)c1 | 25 | -2 | 21 | 18 | 11 | /
Cc1ccc(C(=O)Nc2ccccc2C(=O)N2CCCC(C)C2)cc1 (stereo not drawn) | 18 | 13 | 10 | 25 | -10 | /
COc1cc(NC(=S)Nc2ccccn2)cc(OC)c1 | 15 | 18 | 51* | 13 | 27 | 18
Cc1cccc(C(=O)OCC(=O)NC23CC4CC(CC(C4)C2)C3)c1O | 14 | 22 | 56* | 0 | 38 | 56*
COc1ccc2c(c1)cc(C(=O)N[C@H](C(=O)N1CCC(C(=O)O)CC1)C(C)C)n2C | 9 | 2 | 12 | -9 | -9 | /
CCOC(=O)C1=C(COC(=O)/C=C/c2cccc(Cl)c2)NC(=O)NC1C (stereo not drawn) | 10 | 5 | -18 | 3 | 3 | /
CC(NC(=O)Cc1ccc(S(=O)(=O)N2CCCCC2)cc1)c1ccccc1 (stereo not drawn) | 12 | 2 | 5 | -26 | 2 | /
CN(Cc1ccco1)c1ncnc2ccc(-c3ccc4c(c3)OCO4)cc12 | 22 | 16 | 51* | -10 | 7 | 42*
O=C(CC1CCCC1)N1CCN(S(=O)(=O)c2cccc(F)c2)CC1 | / | / | / | 14 | / | /
O=C(NCC(=O)N1CCN(S(=O)(=O)c2c(F)cccc2F)CC1)c1ccccc1F | -7 | 17 | 18 | 6 | 7 | /
Cc1ccc2[nH]cc(C(=O)CN3CCN(C)CC3)c2c1 | -2 | 0 | -2 | 11 | -12 | /
Cc1nc(NS(=O)(=O)c2ccccc2C)c2c3c(sc2n1)CCC3 | 32 | 35 | 53* | / | 20 | 51*
COc1ccc(OC)c(C(=O)COC(=O)c2ccc([N+](=O)[O-])o2)c1 | 23 | 24 | 55* | 5 | 21 | 57*
C#CCOCCOCCOCCNc1nc(N2CCN(C(=O)CCCCCCCCCCNC(=O)Cn3cc(CCCCCN)nn3)CC2)nc(N2CCN(C(=O)CCCCCCCCCCNC(=O)[C@H](CO)n3cc(CCCCCN)nn3)CC2)n1 | 34 | 33 | 53* | 11 | 11 | 45*
CC(C)(C)[C@H]1C=C(C(=O)N2CCOCC2)O[C@@H](OCc2ccc(CO)cc2)C1 | 7 | 14 | 93* | -44 | 3 | 27
COc1ccc(-c2csc(NC(=O)c3ccccc3Br)c2C(=O)O)cc1 | 16 | 42 | 64* | 34 | 18 | 73*
CCc1cc2c3c(c1)C(C)CC(C)(C)N3C(=O)/C2=C1\SC(=O)NC1=O (stereo not drawn) | 23 | 18 | 59* | 20 | 18 | 50*
Cc1cccc(C)c1Nc1nnc(SCC(=O)c2ccc(Br)s2)s1 | 39 | -3 | 52* | -10 | 36 | 61*
CC(=O)c1ccc(OC(=O)CCNC(=O)c2ccccc2)cc1 | 2 | -1 | 21 | -44 | 8 | /
CN(C)C(CNC(=O)c1ccc2c(=O)n(-c3ccccc3F)c(=S)[nH]c2c1)Cc1ccccc1 (stereo not drawn) | 13 | 0 | 11 | -6 | -3 | /
CN1CCC(N2CCN(c3cccc(C(F)(F)F)c3)CC2)CC1 | 11 | 11 | 5 | 10 | 8 | /
CC(O)c1cccc(N=Cc2ccc3ccccc3c2O)c1 (stereo not drawn) | -2 | 10 | 54* | 21 | 9 | 42*
Cc1cccc(C(=O)Oc2ccccc2-c2nnco2)c1 | 32 | 25 | 17 | -14 | 2 | /
SMILES | tim10-1 inh | NALP3 yeast inh | tim23-1 inh | PfHsp90 set2 | TIM10 inh | tim23-1 conf
Cc1ccc2nc(NC(=O)COC(=O)c3cccnc3)sc2c1 | -15 | 14 | 53* | / | 31 | 60*
CN(C)C(CNc1ccc(C(F)(F)F)cc1[N+](=O)[O-])c1ccccc1 (stereo not drawn) | 28 | -15 | 34 | 29 | 20 | /
CC1CCc2c(c3ccccc3n2C(=O)CCl)C1 (stereo not drawn) | 39 | -14 | 69* | 10 | 31 | 56*
COc1ccc(-c2csc(Nc3cc(C)ccn3)n2)cc1OC | 25 | 35 | 94* | -20 | 18 | 31
Cc1ccc(NC(=O)CN2CCOCC2)cc1C | -8 | 7 | -6 | 7 | -12 | /
COC(=O)c1ccc(C(=O)Nc2ccc3nc(-c4ccncc4)[nH]c3c2)cc1 | 16 | 0 | 8 | -18 | -9 | /
NNC(=O)c1[nH]c2ccc(Br)cc2c1-c1ccccc1 | 20 | 15 | 53* | 3 | 23 | 50*
Cc1ccc(Nc2nc(Cl)nc(NC(C)(C)C)n2)cc1 | 32 | 2 | 50* | -17 | 14 | 40*
CC(=O)Nc1ccc(C(=O)OCC(=O)c2cccc([N+](=O)[O-])c2)cc1 | -12 | 0 | 11 | 2 | -1 | /
Cc1ccc2c(c1)N(C(=O)c1ccco1)C(C)(C)c1ssc(=S)c1-2 | 33 | 21 | 36 | 12 | 15 | /
Cc1cc(Nc2ccccc2)nn1C(=O)c1ccccc1 | 0 | 7 | 51* | -17 | 30 | 52*
O=C(CCCN1C(=O)/C(=C/c2ccccc2)SC1=S)Nc1cccc(O)c1 | 38 | 12 | 50* | 4 | 33 | 50*
S=C(Nc1ccc(Br)cc1)NC1CCCC1 | 28 | 18 | 26 | -21 | 9 | /
CCc1ccc(OCCNc2cc(N3CCNC(C)C3)ccc2[N+](=O)[O-])cc1 (stereo not drawn) | 27 | 24 | 57* | 4 | 18 | 59*
c1ccc(-c2nc(NCc3cccs3)c3ccccc3n2)cc1 | -4 | 13 | 51* | 43 | 28 | 46*
CCOc1ccc(N(C(=O)C2CCCO2)C2C=CS(=O)(=O)C2)cc1 (stereo not drawn) | 13 | 12 | -1 | -20 | -5 | /
N#C/C(=C\c1ccc(Cl)cc1)C(=O)Nc1cccnc1 | 20 | 7 | 65* | 27 | 9 | 68*
CCc1nnc(NS(=O)(=O)c2ccc(NC(=S)NC(=O)/C=C/c3ccc(C(C)C)cc3)cc2)s1 | 32 | 18 | 52* | -19 | 26 | 55*
COc1ccccc1OCCC(=O)Nc1cccc(S(=O)(=O)N2CCOCC2)c1 | 5 | 11 | 8 | 13 | 6 | /
CCn1c(SCC(=O)Nc2oc(C)c3c(C)n[nH]c(=O)c23)nc2sc(C)c(C)c2c1=O | 30 | 5 | 55* | -25 | 29 | 8
Cc1ccc(NC(=O)c2ccc(OCc3c(C)noc3C)cc2)cc1C | -26 | 15 | 59* | 22 | 30 | 56*
CC(=O)n1cc(N(C(=O)CCl)c2ccccc2)c2ccccc21 | 32 | 2 | 54* | 11 | 22 | 38
CCNc1nc(N)c(C(=C(C#N)C#N)c2ccccc2)s1 | 14 | 9 | 15 | 8 | 20 | /
COc1ccc(NCc2nc3ccccc3n2C)cc1 | -12 | 10 | 5 | -30 | -8 | /
CCC1CSC(=Nc2ccc(C)cc2)N1C(=O)CN1C(=O)NC2(CCCC2)C1=O (stereo not drawn) | 23 | 11 | 29 | 3 | 17 | /
